Source: PubChem (The Scripps Research Institute Molecular Screening Center)
Only some compounds are listed: those with a hit (about 3.5% of all), similar ones and a draw of the others.
FBW7 activator: activators of human E3 ligase FBW7; Q969H0; AlphaScreen FBW7–phospho-cyclin E peptide binding, activator screen; normalized activity (activation), % at 26.1 µM; 650,000 tested, 0.13% active; AID 1259310; in the data active means normalized activity above about 1.9%;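 further: purified mutant Fbw7 with reduced substrate affinity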
MITF inh: inhibitors of human MITF | O75030 | 650,000 tested, 0.91% active | AlphaScreen MITF homodimerization, bead proximity signal | inhibition, % at 2.6 µM; in the data active means inhibition above about 50%;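 further: 0% = vehicle wells with protein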
Target sequence (O75030 whole entry, looked up): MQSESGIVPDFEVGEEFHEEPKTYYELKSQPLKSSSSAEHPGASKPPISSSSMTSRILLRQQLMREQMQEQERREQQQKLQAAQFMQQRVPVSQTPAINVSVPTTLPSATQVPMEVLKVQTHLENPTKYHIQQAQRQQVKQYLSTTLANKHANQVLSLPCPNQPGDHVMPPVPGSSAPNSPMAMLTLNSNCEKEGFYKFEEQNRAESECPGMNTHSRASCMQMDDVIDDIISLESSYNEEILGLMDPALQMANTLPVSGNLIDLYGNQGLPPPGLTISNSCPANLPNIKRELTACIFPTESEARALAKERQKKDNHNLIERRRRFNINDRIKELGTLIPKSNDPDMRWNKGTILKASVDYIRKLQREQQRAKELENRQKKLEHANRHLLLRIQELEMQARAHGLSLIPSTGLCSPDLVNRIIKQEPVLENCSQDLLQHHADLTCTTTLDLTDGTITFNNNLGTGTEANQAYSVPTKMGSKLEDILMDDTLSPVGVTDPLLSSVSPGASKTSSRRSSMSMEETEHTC
GPR151 ag: human GPR151 activation; 650,000 tested, 1% active; AID 1508602; activation, % at 11.2 µM; PathHunter beta-arrestin GPR151 cells, luminescence; Q8TDV0; in the data active means activation above about 4.9%;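 further: 0% = median of compound wells and 100% = cells with positive control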
TEAD-YAP inh: TEAD-YAP interaction inhibition; inhibition, % at 9.12 µM; 640,000 tested, 1.4% active; HEK-TIYL cells, TEAD-Gal4/YAP UAS-luciferase luminescence; AID 1259422; in the data active means inhibition above about 32%;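 further: 0% = median of test compound wells and 100% = reference inhibitor wells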
MITF inh conf: confirmation of human MITF inhibitors; shares compounds with MITF inh; AlphaScreen MITF homodimerization, biotin/His-MITF beads; inhibition, % at 2.6 µM; 4,700 tested, 16% active; AID 1259372;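 active means inhibition above a cutoff derived from the DMSO control wells, cut at about 28% in these data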;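 further: 0% = MITF dimer wells with DMSO only; inhibitors lower the bead chemiluminescence by keeping MITF from dimerizing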
AlphaScreen DR: optically interferes with AlphaScreen signal in dose response | AlphaScreen optical interference counterscreen, cell-free | 480 tested, 6% active | AID 1259373 | shares compounds with MITF inh | IC50, µM; call rule not given here
AS interf ctr: optically interferes with AlphaScreen signal. shares compounds with MITF inh. LysRS AlphaScreen counterscreen, signal interference, triplicate. inhibition, % at 2.6 µM. 4,700 tested, 7.6% active;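 active means inhibition above a cutoff derived from the DMSO control wells, cut at about 30% in these data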
* marks the source's active call; other numbers are inactive results; . = no result given; ! = not active in a repeat.

SMILES | FBW7 activator | MITF inh | GPR151 ag | TEAD-YAP inh | MITF inh conf | AS interf ctr | others
CC1CN(c2[nH]c(=O)n(C)c(=O)c2Cc2ccc(F)cc2F)CC(C)O1 (stereo not given) | 0.1 | 1.6 | -0.8 | -4.4 | . | .
CC(=O)Nc1ccc(C(=O)N2CCOCC2)cc1 | 0.6 | 13.5 | -0.8 | 6.8 | . | .
CC(C)COc1ccc2c(c1)Sc1ccccc1N2CCN(C)C | -0.3 | 53.7* | 1.4 | 3.1 | 20.5 | 20.4
CCC(C)c1ccc(OCCNCCO)cc1 (stereo not given) | 0.0 | 55.6* | 0.9 | -0.7 | -16.7 | -8.5
Cc1[nH]c(=O)[nH]c1C(=O)CCCCC(=O)OCC(=O)Nc1ccc(S(N)(=O)=O)cc1 | -1.2 | 95.1* | 1.5 | 19.2 | 100.9* | 75.1*
CCN(CC)CCOC(=O)c1ccc(N=Cc2c(O)n(CCc3ccccc3)c(=O)[nH]c2=O)cc1 | -0.1 | -11.2 | 1.5 | 9.2 | . | .
CN1CCC(N(C)Cc2ccc(F)c(Br)c2)CC1 | 0.5 | 53.7* | -0.7 | -12.1 | 17.8 | 16.5
COc1ccc(Br)cc1Cc1nc(C)cc(-n2cc(F)c(=O)[nH]c2=O)n1 | -0.1 | -17.2 | 0.1 | -4.8 | . | .
C=C(C)Cn1c(SC)nc2sc3c(c2c1=O)CCC3 | 0.2 | 13.4 | 0.7 | 3.8 | . | .
COc1ccc(CN[C@H]2C[C@@H](C(=O)NCCc3ccccc3F)N(CC(C)C)C2)cc1O | -0.1 | 7.6 | -0.3 | -8.9 | . | .
ClC1(Cl)CC1CNc1ncnc2sc3c(c12)CCC3 (stereo not given) | -0.1 | 60.0* | 1.4 | 0.5 | 10.3 | 14.1
O=C(NCc1ccc(Cl)cc1)c1ccc2c(c1)[nH]c(=S)n1c3ccccc3nc21 | 0.7 | 11.6 | 0.2 | -14.9 | . | .
CCN(CC)CCN(C)Cc1ccc([N+](=O)[O-])cc1 | -0.3 | 73.0* | 0.7 | -8.3 | 8.1 | 20.7
COc1ccc(C(=O)Nn2c(-c3cccc(Cl)c3)nc3ccccc3c2=O)cc1 | 0.0 | 3.5 | 0.3 | 3.8 | . | .
CSc1ccc(C(=O)NCc2nc(-c3ccncc3)n[nH]2)s1 | -0.2 | 4.5 | -0.5 | 4.9 | . | .
Cc1cccc(OCCCCNCCO)c1C | 0.1 | -7.6 | -0.7 | 13.0 | . | .
CCC(Nc1ncnc2ccccc12)C(=O)O (stereo not given) | -0.1 | -0.9 | -0.3 | 6.3 | . | .
COc1cc(OC)cc(C(=O)N2CCN(C3CCN(Cc4ccccc4)CC3)CC2)c1 | -0.3 | 58.5* | -2.8 | 0.4 | 1.1 | -3.3
COc1ccc(N2C(=O)c3ccc(Oc4ccc(NC(=O)CSc5ccc(Cl)cc5)cc4)cc3C2=O)cc1 | 0.1 | 3.6 | -0.9 | 4.6 | . | .
CN(C)CCNc1nc(C2COc3ccccc3O2)nc2ccc(-c3cn[nH]c3)cc12 (stereo not given) | 0.6 | 51.8*! | -2.4 | -8.7 | 63.6* | -12.5 | AlphaScreen DR=>6.48
COc1ccc(N2CCN(C(=O)c3nn(-c4cc(OC)cc(OC)c4)c(=O)c4ccccc34)CC2)cc1 | -0.1 | 12.0 | 1.7 | -3.9 | . | .
Cc1cc(NC(=O)c2ccc([N+](=O)[O-])c(C)c2)ccc1NC(=O)c1ccccc1 | -0.1 | -6.4 | 1.1 | -7.2 | . | .
C=CCNC(=S)N/N=C(\C)c1ccc2ccccc2c1 | 0.2 | 10.1 | 0.1 | 4.3 | . | .
COCCn1c(=S)[nH]c2cc(C(=O)Nc3ccccn3)ccc2c1=O | -0.1 | 76.8* | -1.4 | -15.2 | -22.5 | -2.0
Cc1cc(C(=O)O)ccc1-c1ccc(/C=C2/NC(=O)NC2=O)o1 | -0.2 | 66.8* | 1.0 | 11.9 | 67.6* | 20.0 | AlphaScreen DR=>6.48
SMILES | FBW7 activator | MITF inh | GPR151 ag | TEAD-YAP inh | MITF inh conf | AS interf ctr | others
OCCOCCN1CCN(Cc2cc(Br)cs2)CC1 | 0.0 | 71.3* | -0.1 | 4.2 | 4.4 | 14.6
CCOC(=O)c1cnc2ccccc2c1Nc1ccc(C)c(C)c1 | -0.1 | 54.4* | -0.9 | -10.8 | -10.7 | -7.9
O=C(COC(=O)/C=C/c1ccco1)COC(=O)/C=C/c1ccco1 | -0.4 | 78.1* | -0.7 | 5.9 | 62.9* | -14.9 | AlphaScreen DR=>7.07
O=C(CCCn1nc(-c2ccccc2)c2cc(Cl)ccc21)NCCCN1CCOCC1 | 0.2 | -9.1 | 1.3 | -3.0 | . | .
COc1cc(CN2CCN(C(=O)c3cccc(OC)c3OC)CC2)cc(OC)c1O | -0.1 | 39.0 | 0.5 | 1.4 | . | .
COc1cc(CN2CCN(Cc3cccnc3)CC2)cc2c1OCO2 | -0.1 | 67.6* | -0.3 | 3.1 | 11.5 | 22.8
CCOc1ccc(C(=O)NCC2(c3cccs3)CC2)cc1 | -0.1 | 51.8* | 1.1 | -33.6 | -6.6 | -6.6
C=C(C)Cn1c(=S)[nH]c2ccc(I)cc2c1=O | 0.2 | -22.3 | -0.1 | -2.2 | . | .
CCOC(=O)C1=C(O)/C(=C\c2ccc(F)cc2)N=C1C | -0.1 | -3.4 | 0.2 | 4.5 | . | .
COc1ccc2ccccc2c1/C=C1\C(=O)NN(c2ccc(Cl)cc2)C1=O | -0.2 | -7.8 | -0.3 | -4.6 | . | .
O=C(NCCOc1ccccc1Cl)Nc1ccc(Br)cc1 | 0.0 | -5.3 | 0.3 | -5.6 | . | .
CC(NC(=O)c1ccccc1[N+](=O)[O-])c1ccc(I)cc1 (stereo not given) | 0.3 | 2.1 | 0.6 | -0.2 | . | .
COc1cccc(CN(CCN(C)C)Cc2ccccc2)c1OC | -0.1 | 52.1* | -0.1 | 3.6 | -5.6 | -2.6
CCOc1ccc(C2Nn3c(nnc3-c3ccccc3)SC2C(=O)NCCOC)cc1 (stereo not given) | 0.0 | 1.9 | 1.0 | 5.9 | . | .
CC(C)Cc1ccc(C(C)C(=O)O)cc1 (stereo not given) | 0.0 | 2.4 | 0.2 | 9.8 | . | .
CN1CCN(CC(=O)NCc2ccc3c(c2)OCO3)CC1 | 0.0 | 83.3* | -0.4 | 10.1 | 6.0 | 17.8
O=C(CSc1nnnn1C1CCCC1)c1ccccc1F | 0.0 | 116.2* | -1.5 | -61.6 | -7.9 | 23.8
COc1cc(S(=O)(=O)N2CC(C)OC(C)C2)ccc1Br (stereo not given) | -0.1 | 2.6 | -0.8 | -4.5 | . | .
CC(NC(=O)CCSCc1ccccc1F)c1ccccc1 (stereo not given) | 0.4 | 58.8* | -1.6 | -27.1 | 2.4 | -2.8
O=C(C[n+]1cccc2ccccc21)c1ccc(-c2ccccc2)cc1 | 0.3 | 23.4 | -1.2 | 5.6 | . | .
CCOc1ccc(CN2CCN(Cc3ccc(OC)cc3OC)CC2)cc1 | 0.7 | 68.4* | 1.5 | 19.1 | 4.8 | -3.8
CCOc1cc(NC(=O)CCC(=O)O)c(OCC)cc1NC(=O)CCC(=O)O | -0.2 | -11.3 | -0.4 | -1.1 | . | .
C/C(=N\N1CCOCC1)c1ccc(-n2ccnc2)cc1 | -0.1 | 76.5* | -0.1 | -3.3 | 7.8 | -2.0
COc1ccccc1NC(=O)C1=C(C)NC(=S)NC1c1cc(OC)c(OC)c(OC)c1 (stereo not given) | 1.0 | 12.9 | 1.9 | 4.2 | . | .
CN(C)CCCN(CCCN(C)C)Cc1ccc(F)c(F)c1 | 0.0 | 56.0* | -0.2 | -1.0 | -12.0 | -0.9
O=C(CNCc1ccco1)NCc1ccc2c(c1)OCO2 | -0.1 | 66.5* | -0.2 | 1.5 | 9.5 | 21.4
COc1ccc(-c2cc(C(F)(F)F)nc(S(=O)(=O)CCCC(=O)Nc3ccc(F)c(Cl)c3)n2)cc1OC | -0.1 | 75.5* | 0.3 | 0.8 | -5.6 | 5.9
CCCCCC(=O)CC[C@@H]1[C@@H](C/C=C\CCCC(=O)O)[C@@H](O)C[C@@H]1O | . | 56.4* | -2.3 | . | -0.4 | 12.5
